# The panel holds about 79,000 compounds, 15% with a hit somewhere; the sample as a whole holds those more often. Unmarked numbers belong to inactive results. Calls of active or inactive are those of the source. Rule as the data show it: active = growth inhibition above about 70%; inactive = the rest.
# Test: NCI Yeast Anticancer Drug Screen. Data for the mlh1 strain (AID 171);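 also: 0% = growth of vehicle-treated control cultures of the same strain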
# Conditions: S. cerevisiae mlh1 strain growth inhibition, hits give high values
# Experimental: Growth inhibition of yeast strains with defined genetic alterations is measured as a screen for potential anti-cancer activity. Selected strains with alterations in DNA damage repair or cell cycle control were exposed to compounds and growth inhibition was measured relative to vehicle treated controls. The strain used in this assay is mlh1
SMILES,growth inhibition (at 1.2 µM) [%],growth inhibition (at 3.7 µM) [%],growth inhibition (at 11.0 µM),growth inhibition (at 33.0 µM),growth inhibition (at 100.0 µM)
COc1cc2ccccc2c2cc([N+](=O)[O-])oc12,7,10,21%,41%,60%
Cn1cnc(N)c1C(=N)[Se],2,-3,28%,60%,89% (active)
O=C(Nc1cc(Cl)ccc1Cl)C(Cl)(Cl)Cl,1,4,5%,12%,20%
CCCN(CCC)c1c([N+](=O)[O-])cc(S(N)(=O)=O)cc1[N+](=O)[O-],-27,-28,-16%,31%,-6%
CCNCC(=O)O[C@]1(CC)C(=O)OCc2c1cc1n(c2=O)Cc2cc3ccccc3nc2-1,13,6,-2%,-13%,-21%
O=P(CCCCP(=O)(c1ccccc1)c1ccccc1)(c1ccccc1)c1ccccc1.[Cl][Sn]([Cl])([c]1ccccc1)[c]1ccccc1,3,9,80% (active),96% (active),97% (active)
O=[N+]([O-])c1ccc(C=Cc2ccccc2)cc1.[C-]#[O+].[C-]#[O+].[C-]#[O+].[Cr],-1,-1,9%,65%,71% (active)
COC1CC(CC2CCC(C)C(C(C)C(=O)O)O2)OC2(OC(C)(C3CCC(C)(C4OC(C5OC(O)(CO)C(C)CC5C)CC4C)O3)CC2C)C1C (stereo not given),-3,-15,0%,83% (active),97% (active)

# From PubChem BioAssay (NCI)
